Inconclusive results are not listed. A call without a number means that no potency is given here. A number with no mark means an inactive call. Calls of active or inactive are those of the source. The call rests on the fitted dose curve.
Biological target: Thyrotropin receptor (Homo sapiens) (UniProt P16473)
Assay: qHTS assay to identify small molecule agonists of the thyroid stimulating hormone receptor (TSHR) signaling pathway (AID 1224843); further: nearly all actives have a fitted effect of over 45% in size
Details: TSHR-HEK293 cells, cAMP HTRF, agonist mode, 30 min; series mostly up to 92.4 µM
Text: National Center for Advancing Translational Sciences [NCATS]
NIH Chemical Genomics Center [NCGC]
U.S. Environmental Protection Agency [EPA]
National Institutes of Environmental Health Sciences [NIEHS]
National Toxicology Program [NTP]
U.S. Food and Drug Administration [FDA]
TSHR is the receptor for thyrotropin (thyroid stimulating hormone or TSH), a member of the glycoprotein hormone family. TSH is released by the anterior pituitary gland and is the main regulator of thyroid gland growth and development. Upon binding circulating thyrotropin, a G-protein signal cascade activates adenylyl cyclase and […] cAMP concentration is increased. cAMP is a key second messenger involved extensively in cellular signal transduction pathways associated with the majority of G-protein coupled receptors (GPCRs). The activation of these GPCRs by neurotransmitters, lipids, nucleotides, peptides and hormones results in the activation or the inhibition of plasma membrane-bound adenylate cyclase through heterotrimeric G-proteins. A cell-based TSHR assay was used to screen the Tox21 10K library for compounds that can modulate TSHR in agonist mode.
Tox21 Assay Protocol Summary:
TSHR-Hek293 cells were dispensed at 800 cells/4uL/well in 1536-well white plates using a Multidrop dispenser. […] The plates were incubated at room temperature for 30 min. 2.5 ul/well of cAMP-d2 and 2.5ul/well of anti-cAMP-cryptate was added respectively into the assay plates using a Flying Reagent Dispenser. After 1 hr incubation at room temperature, the fluorescence intensity in the plates was measured using an Envision plate reader. Each test compound was measured at 15 concentrations and in triplicates.

Sequence of Thyrotropin receptor (Homo sapiens) (P16473 whole entry, looked up): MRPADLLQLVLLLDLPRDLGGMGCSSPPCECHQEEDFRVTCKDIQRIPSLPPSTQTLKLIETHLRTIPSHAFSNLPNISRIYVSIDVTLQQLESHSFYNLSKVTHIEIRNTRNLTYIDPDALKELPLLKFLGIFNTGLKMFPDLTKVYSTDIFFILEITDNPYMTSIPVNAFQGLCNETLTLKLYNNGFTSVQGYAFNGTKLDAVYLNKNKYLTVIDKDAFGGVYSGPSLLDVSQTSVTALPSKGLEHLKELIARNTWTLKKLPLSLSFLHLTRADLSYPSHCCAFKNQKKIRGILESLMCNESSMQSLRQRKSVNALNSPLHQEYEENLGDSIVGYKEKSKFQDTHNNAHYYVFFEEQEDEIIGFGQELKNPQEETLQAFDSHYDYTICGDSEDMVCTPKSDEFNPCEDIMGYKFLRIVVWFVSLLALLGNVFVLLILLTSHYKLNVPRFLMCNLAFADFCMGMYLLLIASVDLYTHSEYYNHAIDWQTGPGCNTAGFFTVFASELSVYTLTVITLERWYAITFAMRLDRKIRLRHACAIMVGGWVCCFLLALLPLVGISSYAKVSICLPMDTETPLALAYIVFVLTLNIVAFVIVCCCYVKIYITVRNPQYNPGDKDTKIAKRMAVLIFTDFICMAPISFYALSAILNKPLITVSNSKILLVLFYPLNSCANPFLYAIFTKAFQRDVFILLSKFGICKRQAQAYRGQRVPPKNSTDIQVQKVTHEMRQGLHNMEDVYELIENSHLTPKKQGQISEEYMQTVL

| Structure (SMILES) | activation | Potency |
| --- | --- | --- |
| C[C@@H]1CN(c2c(F)c(N)c3c(=O)c(C(=O)O)cn(C4CC4)c3c2F)C[C@H](C)N1 | 4.51% [at 19 µM] | – |
| CCCCC(=O)O[C@]1(C(=O)CO)[C@H](C)C[C@H]2[C@@H]3CCC4=CC(=O)C=C[C@]4(C)[C@@]3(F)[C@@H](O)C[C@@]21C | – | inactive |
| C=CCc1cc(OC)c(O)c(C(=O)NCCO)c1 | – | inactive |
| Cc1ccc([N+](=O)[O-])cc1Cl | – | inactive |
| CCNCCO | – | inactive |
| CCCCCCCCCC/C=C/C#N | – | inactive |
| CC(C)=CCC[C@](C)(O)[C@@H]1CC=C(C)CC1 | – | inactive |
| C1CCOC1 | – | inactive |
| O=C(Cl)c1cccc([N+](=O)[O-])c1 | – | inactive |
| FC(F)(F)C(Cl)(Cl)Cl | – | inactive |
| CCOC(=O)c1ccccc1O | – | inactive |
| CCCCCCn1c(=O)c2c(ncn2C)n(C)c1=O | – | inactive |
| COc1ccccc1N1CCN(CCCNc2cc(=O)n(C)c(=O)n2C)CC1 | – | inactive |
| Nc1ccc2ccccc2c1S(=O)(=O)O | – | inactive |
| CCCCNCCCC | – | inactive |
| CN(C)CC[C@@H](c1ccc(Cl)cc1)c1ccccn1 | – | inactive |
| CC/C=C\CCOC(=O)CCCCC | – | inactive |
| CCc1cc2cc(OC)c(OC)cc2c(Cc2ccccc2)n1 | – | inactive |
| CC1=C2[C@H](/C=C(\C)C(=O)O)CC[C@@H](C)[C@H]2CC1 | – | inactive |
| CC(C)C[C@H](NC(=O)OCC1c2ccccc2-c2ccccc21)C(=O)O | – | inactive |

| Structure (SMILES) | activation | Potency |
| --- | --- | --- |
| CCCCCCCCc1ccc(S(=O)(=O)O)cc1 | – | inactive |
| CCN(CC)CCOc1ccc(Cc2ccccc2)cc1 | – | inactive |
| O=C(CCCl)NCc1ccccc1 | – | inactive |
| O=Cc1ccc(F)c(Br)c1 | – | inactive |
| N#Cc1ccc(C(c2ccc(C#N)cc2)n2cncn2)cc1 | – | inactive |
| CCCOc1ccc2c(c1)CC[C@@H]1[C@@H]2CC[C@]2(C)C(OC)CC[C@@H]12 (stereo not given in full) | – | inactive |
| CCC1(C)NC(=O)NC1=O (stereo not given) | – | inactive |
| O=C(O)[C@@H]1CSCN1 | – | inactive |
| CCN[C@H]1CN(CCCOC)S(=O)(=O)c2sc(S(N)(=O)=O)cc21 | – | inactive |
| COC(=O)N[C@H](C(=O)N[C@@H](Cc1ccccc1)[C@@H](O)CN(Cc1ccc(-c2ccccn2)cc1)NC(=O)[C@@H](NC(=O)OC)C(C)(C)C)C(C)(C)C | – | inactive |
| C=CCCC=C | – | inactive |
| CCc1nnc(NS(=O)(=O)c2ccc(N)cc2)s1 | – | inactive |
| NCCCN1CCN(CCCN)CC1 | – | inactive |
| CN1CCN(C2=Nc3cc(F)ccc3Cc3ccccc32)CC1 | – | inactive |
| C/C(=N\O)[C@@H](C)NCC(C)(C)CN[C@H](C)/C(C)=N/O | – | inactive |
| COc1ccccc1OCC(O)COC(N)=O (stereo not given) | – | inactive |
| O=C1C=CC(=O)O1 | – | inactive |
| COC(=O)c1ccc2cc(C(=O)OC)ccc2c1 | 2.3% [at 19 µM] | – |
| CN1[C@@H]2CC[C@H]1CC(OC(=O)c1c[nH]c3ccccc13)C2 (stereo not given in full) | – | inactive |
| O=c1[nH]c(=O)n([C@H]2C[C@H](O)[C@@H](CO)O2)cc1C(F)(F)F | – | inactive |

Reference: PubChem BioAssay (Tox21)
